In ChEMBL document CHEMBL1961873, “Compounds: GSK PKIS; Assays: Nanosyn kinase panel” (2012):

Legend:
[1] = biological target: Mitogen-activated protein kinase kinase kinase kinase 4 (Homo sapiens) (UniProt O95819); conditions: at 1 µM;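 note: reported figure is an averaged inhibition value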
[2] = biological target: Dual specificity mitogen-activated protein kinase kinase 1 (Homo sapiens) (UniProt Q02750); conditions: at 0.1 µM
[3] = biological target: Dual specificity mitogen-activated protein kinase kinase 1 (Homo sapiens) (UniProt Q02750); conditions: at 1 µM
[4] = biological target: Misshapen-like kinase 1 (Homo sapiens) (UniProt Q8N4C8); conditions: at 0.1 µM
Chain of Misshapen-like kinase 1 (Homo sapiens) (Q8N4C8 whole entry, looked up): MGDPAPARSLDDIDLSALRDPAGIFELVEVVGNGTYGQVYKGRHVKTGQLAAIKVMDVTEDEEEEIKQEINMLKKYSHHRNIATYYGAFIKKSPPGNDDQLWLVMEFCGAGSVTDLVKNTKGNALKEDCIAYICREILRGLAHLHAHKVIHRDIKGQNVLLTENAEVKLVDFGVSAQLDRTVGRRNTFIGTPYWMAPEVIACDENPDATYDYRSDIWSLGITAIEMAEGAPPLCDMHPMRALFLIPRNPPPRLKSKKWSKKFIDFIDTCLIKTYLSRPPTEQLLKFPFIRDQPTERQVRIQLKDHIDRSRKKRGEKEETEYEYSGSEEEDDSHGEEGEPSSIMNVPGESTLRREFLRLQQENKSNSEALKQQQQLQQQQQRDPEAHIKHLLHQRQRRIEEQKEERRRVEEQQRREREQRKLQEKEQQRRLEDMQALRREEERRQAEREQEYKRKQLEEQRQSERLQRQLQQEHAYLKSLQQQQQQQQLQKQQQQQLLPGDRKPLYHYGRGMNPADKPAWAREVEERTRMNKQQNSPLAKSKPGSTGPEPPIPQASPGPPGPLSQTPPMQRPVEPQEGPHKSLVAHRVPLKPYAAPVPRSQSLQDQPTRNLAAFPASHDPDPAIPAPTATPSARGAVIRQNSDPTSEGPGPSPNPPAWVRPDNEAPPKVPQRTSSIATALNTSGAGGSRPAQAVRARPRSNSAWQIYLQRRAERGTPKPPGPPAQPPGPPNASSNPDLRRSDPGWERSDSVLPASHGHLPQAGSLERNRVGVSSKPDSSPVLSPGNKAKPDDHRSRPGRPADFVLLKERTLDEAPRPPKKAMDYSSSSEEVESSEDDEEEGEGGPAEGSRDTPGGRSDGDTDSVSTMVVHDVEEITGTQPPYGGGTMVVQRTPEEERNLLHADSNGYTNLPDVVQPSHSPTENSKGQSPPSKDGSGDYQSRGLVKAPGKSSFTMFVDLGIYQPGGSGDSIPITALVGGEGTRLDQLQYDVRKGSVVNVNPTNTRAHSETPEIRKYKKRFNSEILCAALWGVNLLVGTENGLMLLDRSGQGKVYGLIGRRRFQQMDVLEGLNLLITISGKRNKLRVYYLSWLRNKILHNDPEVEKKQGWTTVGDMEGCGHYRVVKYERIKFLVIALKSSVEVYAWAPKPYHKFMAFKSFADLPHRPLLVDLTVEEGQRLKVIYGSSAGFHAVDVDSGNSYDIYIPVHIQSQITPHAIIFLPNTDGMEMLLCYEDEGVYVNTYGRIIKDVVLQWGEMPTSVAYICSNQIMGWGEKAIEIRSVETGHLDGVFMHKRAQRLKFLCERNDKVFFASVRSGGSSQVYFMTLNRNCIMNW

[5] = biological target: Misshapen-like kinase 1 (Homo sapiens) (UniProt Q8N4C8); conditions: at 1 µM
[6] = biological target: T1, Serine/threonine-protein kinase 4 (Homo sapiens) (UniProt Q13043); conditions: at 0.1 µM
T1 sequence (whole entry): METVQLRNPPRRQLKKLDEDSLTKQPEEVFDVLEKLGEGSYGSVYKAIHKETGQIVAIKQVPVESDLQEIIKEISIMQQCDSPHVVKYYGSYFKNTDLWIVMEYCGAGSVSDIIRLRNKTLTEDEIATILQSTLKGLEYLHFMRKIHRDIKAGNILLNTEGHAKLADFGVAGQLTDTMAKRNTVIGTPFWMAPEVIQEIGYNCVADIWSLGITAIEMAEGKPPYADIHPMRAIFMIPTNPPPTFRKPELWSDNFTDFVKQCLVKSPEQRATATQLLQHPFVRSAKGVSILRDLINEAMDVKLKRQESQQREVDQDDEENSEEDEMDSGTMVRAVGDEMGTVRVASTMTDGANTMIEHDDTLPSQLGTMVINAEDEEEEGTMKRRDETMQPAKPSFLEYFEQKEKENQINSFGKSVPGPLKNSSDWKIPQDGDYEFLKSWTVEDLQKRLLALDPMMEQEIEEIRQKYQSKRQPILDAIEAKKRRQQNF

[7] = biological target: T1, Serine/threonine-protein kinase 4 (Homo sapiens); conditions: at 1 µM
[8] = biological target: T2, Serine/threonine-protein kinase 3 (Homo sapiens) (UniProt Q13188); conditions: at 0.1 µM
T2 sequence (whole entry): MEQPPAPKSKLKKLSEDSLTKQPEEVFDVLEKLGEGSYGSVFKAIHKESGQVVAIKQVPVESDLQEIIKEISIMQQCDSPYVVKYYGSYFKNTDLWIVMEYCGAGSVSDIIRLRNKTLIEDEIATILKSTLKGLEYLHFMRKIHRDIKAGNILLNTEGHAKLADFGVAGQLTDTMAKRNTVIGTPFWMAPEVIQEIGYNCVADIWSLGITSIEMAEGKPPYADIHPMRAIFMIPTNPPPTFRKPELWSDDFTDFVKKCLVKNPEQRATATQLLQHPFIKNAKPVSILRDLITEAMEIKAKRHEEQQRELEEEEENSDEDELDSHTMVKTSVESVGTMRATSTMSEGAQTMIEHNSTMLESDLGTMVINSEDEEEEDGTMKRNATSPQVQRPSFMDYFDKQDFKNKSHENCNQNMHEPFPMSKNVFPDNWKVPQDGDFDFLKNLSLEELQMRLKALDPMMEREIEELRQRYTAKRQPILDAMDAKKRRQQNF

[9] = biological target: T2, Serine/threonine-protein kinase 3 (Homo sapiens); conditions: at 1 µM
[10] = biological target: Serine/threonine-protein kinase 26 (Homo sapiens) (UniProt Q9P289); conditions: at 0.1 µM
Chain of Serine/threonine-protein kinase 26 (Homo sapiens) (Q9P289 2-416 limits assumed): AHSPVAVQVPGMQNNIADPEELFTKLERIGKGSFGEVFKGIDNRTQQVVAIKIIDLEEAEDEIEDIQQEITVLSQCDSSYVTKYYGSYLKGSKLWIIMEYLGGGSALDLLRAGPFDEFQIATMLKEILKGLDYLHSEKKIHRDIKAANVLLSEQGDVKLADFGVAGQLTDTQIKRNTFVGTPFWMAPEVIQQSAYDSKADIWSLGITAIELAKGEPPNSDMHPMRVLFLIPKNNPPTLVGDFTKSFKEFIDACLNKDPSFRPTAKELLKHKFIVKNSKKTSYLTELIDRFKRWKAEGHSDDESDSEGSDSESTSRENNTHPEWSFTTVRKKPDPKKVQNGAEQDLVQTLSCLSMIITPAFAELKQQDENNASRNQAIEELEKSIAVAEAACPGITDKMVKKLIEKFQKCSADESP

Chain of Dual specificity mitogen-activated protein kinase kinase 1 (Homo sapiens) (Q02750 whole entry): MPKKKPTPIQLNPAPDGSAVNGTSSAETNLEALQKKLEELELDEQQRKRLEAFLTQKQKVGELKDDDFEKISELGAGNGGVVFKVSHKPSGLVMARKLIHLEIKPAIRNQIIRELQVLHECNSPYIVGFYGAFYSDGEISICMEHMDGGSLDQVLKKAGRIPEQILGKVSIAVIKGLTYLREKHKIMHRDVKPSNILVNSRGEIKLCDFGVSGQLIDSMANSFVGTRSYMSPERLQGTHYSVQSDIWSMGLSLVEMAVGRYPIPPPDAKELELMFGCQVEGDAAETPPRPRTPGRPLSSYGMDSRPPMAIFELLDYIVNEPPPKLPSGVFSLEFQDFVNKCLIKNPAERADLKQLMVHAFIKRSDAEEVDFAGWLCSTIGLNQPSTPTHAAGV
Chain of Mitogen-activated protein kinase kinase kinase kinase 4 (Homo sapiens) (O95819 2-1239 limits assumed): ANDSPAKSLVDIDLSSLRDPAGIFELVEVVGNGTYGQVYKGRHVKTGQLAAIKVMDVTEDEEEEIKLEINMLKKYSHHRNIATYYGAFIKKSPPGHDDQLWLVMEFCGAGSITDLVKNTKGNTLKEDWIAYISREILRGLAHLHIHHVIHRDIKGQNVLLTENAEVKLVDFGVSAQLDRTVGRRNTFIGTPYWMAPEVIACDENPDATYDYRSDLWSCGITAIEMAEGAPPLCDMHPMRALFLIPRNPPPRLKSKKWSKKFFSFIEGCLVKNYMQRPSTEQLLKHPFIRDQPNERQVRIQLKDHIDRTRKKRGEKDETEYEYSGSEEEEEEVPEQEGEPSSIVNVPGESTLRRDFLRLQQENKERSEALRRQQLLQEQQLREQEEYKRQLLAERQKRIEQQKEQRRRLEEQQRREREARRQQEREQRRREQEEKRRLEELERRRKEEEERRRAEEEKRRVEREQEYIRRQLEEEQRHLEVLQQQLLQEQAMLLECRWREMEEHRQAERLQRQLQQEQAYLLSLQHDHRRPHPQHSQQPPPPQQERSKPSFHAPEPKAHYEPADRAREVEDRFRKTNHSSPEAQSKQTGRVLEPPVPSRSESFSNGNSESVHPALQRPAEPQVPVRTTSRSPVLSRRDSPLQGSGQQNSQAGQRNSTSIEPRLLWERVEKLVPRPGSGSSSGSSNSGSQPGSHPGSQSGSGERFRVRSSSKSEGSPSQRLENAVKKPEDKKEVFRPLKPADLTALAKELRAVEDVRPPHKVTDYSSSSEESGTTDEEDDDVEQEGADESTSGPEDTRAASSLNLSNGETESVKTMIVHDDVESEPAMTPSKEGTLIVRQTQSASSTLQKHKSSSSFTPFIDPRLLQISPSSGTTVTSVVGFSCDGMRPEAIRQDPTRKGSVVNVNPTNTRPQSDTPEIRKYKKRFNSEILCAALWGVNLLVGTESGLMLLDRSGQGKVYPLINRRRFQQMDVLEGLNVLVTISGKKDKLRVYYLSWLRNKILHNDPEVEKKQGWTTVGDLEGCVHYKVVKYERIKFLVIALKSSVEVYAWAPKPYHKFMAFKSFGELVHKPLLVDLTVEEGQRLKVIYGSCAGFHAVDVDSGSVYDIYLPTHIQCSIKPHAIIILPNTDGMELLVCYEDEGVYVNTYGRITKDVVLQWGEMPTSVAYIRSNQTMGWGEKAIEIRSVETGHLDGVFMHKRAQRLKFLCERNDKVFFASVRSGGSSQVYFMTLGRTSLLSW

| Compound | inhibition [1] [%] | inhibition [2] [%] | inhibition [3] [%] | inhibition [4] [%] | inhibition [5] [%] | inhibition [6] [%] | inhibition [7] [%] | inhibition [8] [%] | inhibition [9] [%] | inhibition [10] [%] |
| --- | --- | --- | --- | --- | --- | --- | --- | --- | --- | --- |
| COC(=O)c1ccc2c(c1)C(=Cc1cc(Br)c(O)c(Br)c1)C(=O)N2 | 84.7 | 3.31 | 5.79 | 26.4 | 75.2 | 3.54 | 19 | 4.78 | 19.5 | 1.49 |
| Nc1nccc(C#Cc2cncnc2Nc2ccc(OCc3cccc(F)c3)c(Cl)c2)n1 | 5.46 | 2.67 | 4.4 | 6.95 | 6.41 | 6.4 | 10.4 | 6.63 | 7.32 | -1.78 |
| C[C@@H](Oc1cc(-n2cnc3ccc(OCC4CCN(C)CC4)cc32)sc1C(N)=O)c1ccccc1C(F)(F)F | 1.19 | -0.27 | 0.01 | 0.08 | 0.43 | 29.1 | 74.7 | 11.4 | 56.7 | – |
| Cc1cc(-c2ccccn2)cc(C)c1/C=C/c1cncc(-c2nn[nH]n2)c1 | 13.5 | 3.04 | 4.93 | 2.69 | 9.19 | 3.88 | 8.04 | 3.7 | 7.75 | -1.78 |
| CCS(=O)(=O)c1ccc(OC)c(Nc2nccc(N(C)c3ccc4c(C)n[nH]c4c3)n2)c1 | 15.6 | 4.63 | 5.1 | 3.64 | 11.7 | 4.2 | 5.13 | 4.58 | 5.24 | -2.14 |
| COc1cc2ncnc(Nc3ccc4c(cnn4Cc4ccccc4)c3)c2cc1OC | 9.55 | 3.32 | 2.12 | 7.38 | 9.64 | 3.42 | 7.03 | 2.19 | 5.68 | -0.63 |
| COc1cc2ncn(-c3cc(OCc4ccccc4S(C)(=O)=O)c(C#N)s3)c2cc1OC | 90.5 | 3.78 | 7.23 | 43.7 | 83.5 | 22.3 | 66.4 | 17.3 | 51.5 | -1.33 |
| CS(=O)(=O)Nc1cccc(-c2ccc3c(NC(=O)C4CC4)n[nH]c3c2)c1 | 6.35 | 0.37 | 0.96 | 1.34 | 6.69 | 3.33 | 4.09 | 3.45 | 4.09 | -3.32 |
| Cc1ccc(Nc2ccnc(Nc3cccc(C(N)=O)c3)n2)cc1O | 28.9 | 4.22 | 4.94 | 6.27 | 22 | 5.18 | 12.2 | 4.59 | 10.1 | 0.27 |
| CS(=O)(=O)CCNCc1nc(-c2ccc3ncnc(Nc4ccc(OCc5cccc(C(F)(F)F)c5)cc4)c3c2)cs1 | 3.34 | 1.13 | 0.13 | 2.9 | 4.39 | 3.31 | 6.13 | 4.17 | 6.28 | -0.02 |
| CN(C)c1cc2c(Nc3ccc4c(cnn4Cc4ccccc4)c3)ncnc2cn1 | 6.51 | 3.44 | 2.77 | 3.28 | 4.78 | 3.03 | 1.68 | 4.54 | 2.67 | -1.9 |
| Nc1nccc(-c2c(-c3ccc(F)cc3)ncn2CCCN2CCOCC2)n1 | 8.06 | 5.23 | 4.45 | 5.84 | 7.98 | 3.71 | 5.25 | 4.5 | 5.71 | -0.66 |
| [O-][S+]1CCN(Cc2ccc(-c3ccc4ncnc(Nc5ccc(OCc6ccccc6)c(Cl)c5)c4c3)o2)CC1 | 3.32 | 2.1 | 3.29 | -0.23 | 1.36 | 0.8 | 1.83 | -0.27 | 0.41 | -0.67 |
| O=S(=O)(CCOCc1ccc(-c2ccc3ncnc(Nc4ccc(OCc5cccc(F)c5)c(Cl)c4)c3c2)o1)c1ccccc1 | 7 | 2.11 | 3.33 | 3.54 | 5.66 | 4.3 | 7.99 | 0.99 | 5.7 | -0.04 |
| COc1cccc(-n2ncc3c(N/N=C/c4ccc(S(C)(=O)=O)cc4)ncnc32)c1 | 59.4 | 1.79 | 1.58 | 13.4 | 50.3 | 1.66 | 4.3 | 0.59 | 2.91 | 1.71 |
| COc1cccc(-n2ncc3c(N/N=C/c4ccc(C)cc4)ncnc32)c1 | 21 | 4.05 | 3.78 | 7.18 | 16.1 | 5.34 | 13.2 | 6.16 | 11.4 | -1.81 |
| NS(=O)(=O)c1ccc(-c2cc3ccncc3cc2OCc2ccccc2)cc1 | 6.71 | 4.49 | 3.72 | 2.78 | 5.92 | 5.08 | 7.76 | 5.7 | 5.97 | 0.92 |

| Compound | inhibition [1] [%] | inhibition [2] [%] | inhibition [3] [%] | inhibition [4] [%] | inhibition [5] [%] | inhibition [6] [%] | inhibition [7] [%] | inhibition [8] [%] | inhibition [9] [%] | inhibition [10] [%] |
| --- | --- | --- | --- | --- | --- | --- | --- | --- | --- | --- |
| NC(=O)c1cccc(Nc2nccc(Nc3cccc(F)c3)n2)c1 | 44.9 | -0.23 | 1.42 | 6.07 | 33.3 | 0.59 | 12.2 | 1.63 | 6.4 | -0.81 |
| ON=C1CCc2cc(-c3nc(C4CCNCC4)[nH]c3-c3ccncc3)ccc21 | 21.5 | 0.2 | 2.1 | 4.01 | 18.4 | 2.4 | 3.87 | 1.63 | 2.8 | 0.5 |
| CN(C)C(=O)O[C@@H]1CN[C@@H](C#Cc2cc3ncnc(Nc4ccc(OCc5cccc(F)c5)c(Cl)c4)c3s2)C1 | 6.27 | -0.21 | 0.83 | 2.49 | 6.17 | -1.32 | 0.53 | -2.45 | -0.68 | 0.14 |
| Cc1nc(-c2ccccc2)n2nc(NCCCN3CCOCC3)ncc12 | 5.45 | 2.79 | 4.46 | 4.74 | 5.12 | 1.32 | 4 | 2.92 | 4.68 | – |
| COc1ccc(-c2nn3ncccc3c2-c2ccnc(Nc3cccc(C(F)(F)F)c3)n2)cc1 | 4.62 | 1.9 | 2.55 | 5.18 | 5.08 | 1.69 | 2.89 | 4.76 | 5.12 | -0.3 |
| CCn1c(-c2nonc2N)nc2c(C#CC(C)(C)O)nc(OCCNC)cc21 | 6.25 | 3.55 | 3.92 | 5.45 | 5.87 | 3.15 | 6.97 | 5.27 | 7.27 | -3.54 |
| FC(F)(F)c1ccc(-c2nn3ncccc3c2-c2ccnc(Nc3ccc4c(c3)OCCO4)n2)cc1 | 12 | 1.64 | -1.13 | 2.9 | 11.5 | 3.87 | 7.46 | 4.21 | 8.12 | 6.19 |
| c1ccc(Nc2ncc(-c3ccccc3)o2)cc1 | 25.9 | 5.07 | 4.19 | 6.17 | 19 | 2.36 | 4.87 | 4.89 | 6.36 | -1.38 |
| CN(c1ccc(NC(=O)Nc2ccc(OC(F)(F)F)cc2)cc1)c1ccnc(Nc2cccc(S(N)(=O)=O)c2)n1 | 85.1 | 3.84 | 13.7 | 24.3 | 80.3 | 2.75 | 9.45 | 4.46 | 6.49 | -1.04 |
| Cc1ccc(NC(=O)CC2CC2)cc1-c1ccc(C(=O)NCC2CC2)cc1 | 9.33 | 3.69 | 2.73 | 2.74 | 5.47 | 5.3 | 8.01 | 4.49 | 5.72 | 0.36 |
| O=C1Nc2ccc(-c3cccnc3)cc2C1=Cc1cc(Br)c(O)c(Br)c1 | 91.6 | 4.59 | 5.62 | 45 | 81.6 | 9.98 | 39.6 | 10.3 | 37.3 | 9.93 |
| Cc1ccc2c(-c3ccnc(Nc4ccc5c(c4)OCCO5)n3)c(-c3ccc(C(F)(F)F)cc3)nn2n1 | -0.58 | 1.89 | 1.58 | 0.81 | -1.31 | 0.92 | 3.55 | 0.03 | 2.76 | 1.07 |
| C[C@@H](Oc1cc(-n2cnc3ccc(OC[C@@H](O)CO)cc32)sc1C(N)=O)c1ccccc1Cl | 4.28 | -0.54 | 0.3 | -1.25 | 2.89 | 3.22 | 34.1 | 2.75 | 25.7 | -0.27 |
| NS(=O)(=O)c1cccc(-c2cc3ccncc3cc2OCc2ccccc2)c1 | 11.1 | 5.91 | 5.86 | 7.3 | 13.4 | 8 | 11.9 | 7.94 | 11 | -2.99 |
| COc1ccc2ncnc(Nc3ccc(OCc4ccccc4)cc3)c2c1 | 7.18 | 3.95 | 2.41 | 3.65 | 4.24 | 1.92 | 4.04 | 1.62 | 3.92 | -1.91 |
| COc1cc2ncnc(Nc3ccc(C)c(O)c3)c2cc1OC | 21.4 | 6.11 | 5.54 | 9.75 | 18 | 5.24 | 9.47 | 5.84 | 8.26 | -1.09 |
| O=C1Nc2ccccc2/C1=C/Nc1ccc2[nH]c(=O)[nH]c2c1 | 75.4 | 8.19 | 6.88 | 17.4 | 64.3 | 18.1 | 67.2 | 15.5 | 59.4 | -1.35 |
